Measurements taken from the supplement of paper PMC11732987, “Enantioselective OTUD7B fragment discovery through chemoproteomics screening and high-throughput optimisation” (Communications Chemistry, 2025).

Columns and labels:
Experiment in all cases: log2 ratio of Biotin-Ahx-Ub-VS probe labelling (fragment/DMSO); higher = less target engagement (more negative = stronger competition), active = hit call of the paper (q ≤ 0.05, log2 ratio ≤ -1)
Conditions in all cases: compound concentration: 200 uM; treatment time: 3 h
USP9X = USP9X (UniProt Q93008)
In short: (§1)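 HEK293T lysate (495 µg per sample, in Tris/CHAPS/IGEPAL buffer with protease inhibitors) was treated in triplicate with fragment at 200 µM or with DMSO for 3 h. It was then treated with Biotin-Ahx-Ub-VS (0.5 µM final) for 1 h. Labelled DUBs were NeutrAvidin-enriched, digested with LysC and trypsin, and run by diaPASEF LC-MS/MS. Spectronaut label-free quantities were global-median-normalised. Values are average log2 ratios fragment/DMSO by unpaired t-test, using proteins with ≥2 unique peptides.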

UniProt O00487 = biological target: UniProt O00487
Chain of UniProt O00487 (O00487 whole entry): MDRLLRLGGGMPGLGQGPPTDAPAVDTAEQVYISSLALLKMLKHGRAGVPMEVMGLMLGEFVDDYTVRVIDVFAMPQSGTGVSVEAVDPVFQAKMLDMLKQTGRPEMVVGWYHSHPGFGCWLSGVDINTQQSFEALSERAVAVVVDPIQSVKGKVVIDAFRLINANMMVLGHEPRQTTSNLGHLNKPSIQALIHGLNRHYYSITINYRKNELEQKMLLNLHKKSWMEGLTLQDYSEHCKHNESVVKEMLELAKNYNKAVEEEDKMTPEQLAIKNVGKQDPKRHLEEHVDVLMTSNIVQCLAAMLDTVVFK
In short: as §1

UniProt O00507 = biological target: UniProt O00507
Chain of UniProt O00507 (O00507 whole entry): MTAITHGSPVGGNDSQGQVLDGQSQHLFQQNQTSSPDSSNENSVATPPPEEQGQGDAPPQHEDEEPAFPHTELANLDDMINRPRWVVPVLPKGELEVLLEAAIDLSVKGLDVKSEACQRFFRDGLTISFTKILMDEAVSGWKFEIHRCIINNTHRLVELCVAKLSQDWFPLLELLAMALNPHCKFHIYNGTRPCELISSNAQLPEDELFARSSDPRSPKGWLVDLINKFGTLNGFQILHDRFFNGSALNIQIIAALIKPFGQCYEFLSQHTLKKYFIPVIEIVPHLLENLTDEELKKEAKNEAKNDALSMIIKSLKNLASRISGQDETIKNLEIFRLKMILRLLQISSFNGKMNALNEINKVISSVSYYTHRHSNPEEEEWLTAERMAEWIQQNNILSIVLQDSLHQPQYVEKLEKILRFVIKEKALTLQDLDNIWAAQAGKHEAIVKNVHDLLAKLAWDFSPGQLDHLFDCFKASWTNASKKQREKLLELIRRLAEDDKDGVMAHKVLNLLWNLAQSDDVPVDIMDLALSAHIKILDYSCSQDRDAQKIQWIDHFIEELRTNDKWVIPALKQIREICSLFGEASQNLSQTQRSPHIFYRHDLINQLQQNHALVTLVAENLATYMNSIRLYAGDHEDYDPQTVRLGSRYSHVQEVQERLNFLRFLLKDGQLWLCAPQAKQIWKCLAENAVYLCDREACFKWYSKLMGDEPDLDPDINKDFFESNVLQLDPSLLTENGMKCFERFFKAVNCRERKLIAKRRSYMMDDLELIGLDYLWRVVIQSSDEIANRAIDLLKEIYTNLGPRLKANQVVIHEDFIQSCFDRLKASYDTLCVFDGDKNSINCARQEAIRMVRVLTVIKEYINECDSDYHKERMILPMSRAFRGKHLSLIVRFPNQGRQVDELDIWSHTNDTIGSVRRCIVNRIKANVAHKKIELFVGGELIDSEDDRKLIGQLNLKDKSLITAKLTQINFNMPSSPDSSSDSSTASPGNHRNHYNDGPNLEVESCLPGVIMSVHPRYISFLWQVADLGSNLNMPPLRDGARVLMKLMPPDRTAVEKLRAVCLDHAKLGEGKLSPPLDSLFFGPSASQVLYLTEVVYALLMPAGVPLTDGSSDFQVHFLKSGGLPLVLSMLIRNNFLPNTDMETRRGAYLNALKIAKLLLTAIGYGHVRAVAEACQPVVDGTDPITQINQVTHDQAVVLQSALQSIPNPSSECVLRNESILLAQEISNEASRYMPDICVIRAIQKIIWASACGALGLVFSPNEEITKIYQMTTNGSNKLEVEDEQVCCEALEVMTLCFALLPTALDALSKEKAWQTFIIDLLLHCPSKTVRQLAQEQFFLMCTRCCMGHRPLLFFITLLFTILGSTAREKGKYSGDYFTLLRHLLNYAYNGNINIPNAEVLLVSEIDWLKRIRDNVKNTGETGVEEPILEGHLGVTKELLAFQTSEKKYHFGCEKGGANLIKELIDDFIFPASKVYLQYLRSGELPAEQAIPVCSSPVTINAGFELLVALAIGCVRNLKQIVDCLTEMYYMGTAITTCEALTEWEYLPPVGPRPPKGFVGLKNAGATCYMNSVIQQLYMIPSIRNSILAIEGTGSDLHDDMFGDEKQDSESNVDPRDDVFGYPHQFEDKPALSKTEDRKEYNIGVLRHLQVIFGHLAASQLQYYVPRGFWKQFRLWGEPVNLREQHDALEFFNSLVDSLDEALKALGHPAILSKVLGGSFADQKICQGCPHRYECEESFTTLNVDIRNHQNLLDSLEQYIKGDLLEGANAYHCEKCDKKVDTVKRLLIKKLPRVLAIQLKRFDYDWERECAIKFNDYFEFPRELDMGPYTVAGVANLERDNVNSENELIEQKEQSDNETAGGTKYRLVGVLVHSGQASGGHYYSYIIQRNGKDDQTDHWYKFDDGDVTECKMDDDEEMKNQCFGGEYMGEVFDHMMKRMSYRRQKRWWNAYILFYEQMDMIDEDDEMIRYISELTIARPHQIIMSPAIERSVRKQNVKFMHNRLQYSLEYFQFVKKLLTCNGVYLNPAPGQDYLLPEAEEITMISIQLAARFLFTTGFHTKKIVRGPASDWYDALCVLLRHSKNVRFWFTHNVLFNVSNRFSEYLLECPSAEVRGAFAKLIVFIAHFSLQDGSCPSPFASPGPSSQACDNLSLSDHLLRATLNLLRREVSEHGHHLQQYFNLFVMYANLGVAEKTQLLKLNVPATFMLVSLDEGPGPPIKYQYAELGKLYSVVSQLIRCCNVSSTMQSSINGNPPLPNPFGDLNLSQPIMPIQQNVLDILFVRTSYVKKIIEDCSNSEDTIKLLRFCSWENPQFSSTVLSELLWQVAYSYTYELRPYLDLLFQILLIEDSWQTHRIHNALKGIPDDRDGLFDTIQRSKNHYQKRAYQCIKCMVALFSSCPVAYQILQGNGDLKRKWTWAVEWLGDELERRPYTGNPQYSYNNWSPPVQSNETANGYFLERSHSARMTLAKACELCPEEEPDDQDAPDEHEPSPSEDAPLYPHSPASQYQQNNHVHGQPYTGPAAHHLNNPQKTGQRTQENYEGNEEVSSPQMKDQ
In short: as §1

UniProt P51784 = biological target: UniProt P51784
Chain of UniProt P51784 (P51784 whole entry): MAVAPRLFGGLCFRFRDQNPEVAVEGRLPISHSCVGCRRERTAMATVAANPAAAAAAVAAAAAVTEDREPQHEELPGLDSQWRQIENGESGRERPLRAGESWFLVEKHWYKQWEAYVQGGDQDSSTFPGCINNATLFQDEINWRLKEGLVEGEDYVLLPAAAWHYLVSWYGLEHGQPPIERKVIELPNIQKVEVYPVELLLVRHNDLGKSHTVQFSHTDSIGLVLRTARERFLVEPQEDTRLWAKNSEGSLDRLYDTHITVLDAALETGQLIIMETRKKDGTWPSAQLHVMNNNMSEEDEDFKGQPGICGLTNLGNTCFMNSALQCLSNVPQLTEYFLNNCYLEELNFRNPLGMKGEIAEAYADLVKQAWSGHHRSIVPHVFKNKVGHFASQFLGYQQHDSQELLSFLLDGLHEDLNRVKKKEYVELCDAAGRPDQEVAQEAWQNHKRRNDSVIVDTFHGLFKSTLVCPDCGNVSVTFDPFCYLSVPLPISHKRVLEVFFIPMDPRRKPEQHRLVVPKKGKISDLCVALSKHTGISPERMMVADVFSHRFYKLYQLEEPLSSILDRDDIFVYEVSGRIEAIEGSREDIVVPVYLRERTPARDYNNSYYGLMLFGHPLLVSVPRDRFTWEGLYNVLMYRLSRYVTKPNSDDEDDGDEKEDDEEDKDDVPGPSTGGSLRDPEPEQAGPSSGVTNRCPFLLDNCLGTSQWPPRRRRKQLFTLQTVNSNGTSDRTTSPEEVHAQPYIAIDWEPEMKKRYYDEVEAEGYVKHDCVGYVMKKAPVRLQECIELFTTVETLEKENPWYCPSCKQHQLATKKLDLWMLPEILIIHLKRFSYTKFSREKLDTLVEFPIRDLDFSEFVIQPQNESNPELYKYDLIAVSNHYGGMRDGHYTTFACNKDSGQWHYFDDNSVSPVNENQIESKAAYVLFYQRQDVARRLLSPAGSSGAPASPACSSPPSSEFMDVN
In short: as §1

UniProt Q5T2D3 = biological target: T1, UniProt Q5T2D3
T1 sequence (whole entry): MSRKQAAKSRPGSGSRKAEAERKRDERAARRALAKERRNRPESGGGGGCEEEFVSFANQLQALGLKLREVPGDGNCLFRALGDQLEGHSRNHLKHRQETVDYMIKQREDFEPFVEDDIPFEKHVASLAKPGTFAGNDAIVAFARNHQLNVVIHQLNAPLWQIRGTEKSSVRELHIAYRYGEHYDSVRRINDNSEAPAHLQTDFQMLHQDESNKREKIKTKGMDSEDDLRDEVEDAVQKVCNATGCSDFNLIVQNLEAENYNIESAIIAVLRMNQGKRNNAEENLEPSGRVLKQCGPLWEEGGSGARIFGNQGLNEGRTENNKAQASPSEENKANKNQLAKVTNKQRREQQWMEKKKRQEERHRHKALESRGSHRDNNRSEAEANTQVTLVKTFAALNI
In short: as §1

UniProt Q8TE49 = biological target: T2, UniProt Q8TE49
T2 sequence (whole entry): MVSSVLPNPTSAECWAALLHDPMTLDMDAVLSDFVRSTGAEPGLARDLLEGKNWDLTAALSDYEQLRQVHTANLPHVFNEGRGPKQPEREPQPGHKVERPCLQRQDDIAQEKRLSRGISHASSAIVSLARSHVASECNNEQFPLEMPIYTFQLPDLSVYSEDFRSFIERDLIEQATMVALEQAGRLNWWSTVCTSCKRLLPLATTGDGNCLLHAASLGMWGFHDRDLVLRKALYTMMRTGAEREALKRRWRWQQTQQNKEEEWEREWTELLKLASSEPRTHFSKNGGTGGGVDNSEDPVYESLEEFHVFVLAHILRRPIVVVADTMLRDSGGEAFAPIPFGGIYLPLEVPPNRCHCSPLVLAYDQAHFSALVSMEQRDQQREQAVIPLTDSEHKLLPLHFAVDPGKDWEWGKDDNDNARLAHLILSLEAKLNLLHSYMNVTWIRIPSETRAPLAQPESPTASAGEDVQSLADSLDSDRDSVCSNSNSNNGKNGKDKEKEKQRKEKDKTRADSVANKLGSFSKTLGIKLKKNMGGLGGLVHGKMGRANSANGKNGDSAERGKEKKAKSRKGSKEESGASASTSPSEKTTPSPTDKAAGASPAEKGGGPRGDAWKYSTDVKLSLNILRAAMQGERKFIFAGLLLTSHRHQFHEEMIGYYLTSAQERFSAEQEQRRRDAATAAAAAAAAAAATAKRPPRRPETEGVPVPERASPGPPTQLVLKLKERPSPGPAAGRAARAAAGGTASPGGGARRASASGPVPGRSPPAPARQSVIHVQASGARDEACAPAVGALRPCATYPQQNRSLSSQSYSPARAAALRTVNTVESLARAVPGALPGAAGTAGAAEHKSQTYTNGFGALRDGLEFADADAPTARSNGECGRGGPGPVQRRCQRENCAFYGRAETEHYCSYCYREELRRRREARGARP
In short: as §1

UniProt Q9P2H5 = biological target: T3, UniProt Q9P2H5
T3 sequence (whole entry): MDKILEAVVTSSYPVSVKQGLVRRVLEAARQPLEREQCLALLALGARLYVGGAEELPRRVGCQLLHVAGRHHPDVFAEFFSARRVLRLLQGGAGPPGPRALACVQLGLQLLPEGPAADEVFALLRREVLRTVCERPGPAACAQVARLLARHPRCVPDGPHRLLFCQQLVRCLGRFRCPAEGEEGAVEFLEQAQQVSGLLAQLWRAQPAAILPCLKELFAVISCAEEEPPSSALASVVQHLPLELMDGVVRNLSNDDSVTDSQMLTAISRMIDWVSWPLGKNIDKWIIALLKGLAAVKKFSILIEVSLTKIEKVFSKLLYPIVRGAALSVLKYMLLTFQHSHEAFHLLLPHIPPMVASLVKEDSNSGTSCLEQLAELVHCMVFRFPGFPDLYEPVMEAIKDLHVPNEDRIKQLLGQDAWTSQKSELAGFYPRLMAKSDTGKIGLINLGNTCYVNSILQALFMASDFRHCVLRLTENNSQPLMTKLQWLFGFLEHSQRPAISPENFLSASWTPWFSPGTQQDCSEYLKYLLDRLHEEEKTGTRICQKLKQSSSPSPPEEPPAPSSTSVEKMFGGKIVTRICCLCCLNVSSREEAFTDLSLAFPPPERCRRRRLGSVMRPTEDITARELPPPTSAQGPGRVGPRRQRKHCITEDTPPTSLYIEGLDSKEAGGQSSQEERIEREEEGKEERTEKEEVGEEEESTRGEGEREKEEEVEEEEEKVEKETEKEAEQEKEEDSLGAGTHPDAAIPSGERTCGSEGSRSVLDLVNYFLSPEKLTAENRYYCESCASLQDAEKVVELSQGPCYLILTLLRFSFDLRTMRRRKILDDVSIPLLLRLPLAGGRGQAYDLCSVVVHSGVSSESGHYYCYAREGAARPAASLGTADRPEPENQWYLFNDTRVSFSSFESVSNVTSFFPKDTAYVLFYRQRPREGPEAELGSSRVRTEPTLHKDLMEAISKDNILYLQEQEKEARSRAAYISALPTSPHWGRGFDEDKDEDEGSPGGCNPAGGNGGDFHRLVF
In short: as §1

UniProt Q9UGI0 = biological target: T4, UniProt Q9UGI0
T4 sequence (whole entry): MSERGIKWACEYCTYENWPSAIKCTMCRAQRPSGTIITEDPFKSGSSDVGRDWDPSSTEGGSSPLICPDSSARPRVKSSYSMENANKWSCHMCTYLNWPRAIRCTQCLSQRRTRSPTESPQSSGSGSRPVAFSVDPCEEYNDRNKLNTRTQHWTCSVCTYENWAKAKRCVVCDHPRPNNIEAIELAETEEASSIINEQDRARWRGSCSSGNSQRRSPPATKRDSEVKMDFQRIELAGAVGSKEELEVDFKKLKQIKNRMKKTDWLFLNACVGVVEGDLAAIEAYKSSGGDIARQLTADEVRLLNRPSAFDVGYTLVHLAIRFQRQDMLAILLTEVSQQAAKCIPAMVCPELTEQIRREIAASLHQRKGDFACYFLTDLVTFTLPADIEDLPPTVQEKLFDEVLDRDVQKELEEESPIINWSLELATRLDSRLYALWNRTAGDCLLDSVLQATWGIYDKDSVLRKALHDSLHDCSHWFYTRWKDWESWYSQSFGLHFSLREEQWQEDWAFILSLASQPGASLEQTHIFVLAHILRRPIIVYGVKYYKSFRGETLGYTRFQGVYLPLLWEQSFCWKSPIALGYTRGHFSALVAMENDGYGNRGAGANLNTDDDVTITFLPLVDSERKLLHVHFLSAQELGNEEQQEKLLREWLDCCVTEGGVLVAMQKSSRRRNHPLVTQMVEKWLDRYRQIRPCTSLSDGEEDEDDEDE
In short: as §1

YOD1 = biological target: T5, YOD1 (UniProt Q5VVQ6)
T5 sequence (whole entry): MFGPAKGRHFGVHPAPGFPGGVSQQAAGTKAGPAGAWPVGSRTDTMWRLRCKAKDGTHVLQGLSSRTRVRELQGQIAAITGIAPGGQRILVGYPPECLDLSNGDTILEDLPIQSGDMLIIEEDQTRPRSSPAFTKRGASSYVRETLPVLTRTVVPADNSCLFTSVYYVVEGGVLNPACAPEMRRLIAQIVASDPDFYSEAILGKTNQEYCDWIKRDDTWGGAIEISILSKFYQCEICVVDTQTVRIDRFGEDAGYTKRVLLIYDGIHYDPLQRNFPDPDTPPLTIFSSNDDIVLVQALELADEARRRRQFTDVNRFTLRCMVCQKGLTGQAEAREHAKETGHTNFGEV
In short: as §1

Measured: log2 ratio of Biotin-Ahx-Ub-VS probe labelling

O=C(CCl)NC1CCS(=O)(=O)c2ccccc21 (centres undefined)
inactive: USP9X -0.445 | UniProt O00487 -0.242 | UniProt O00507 -0.00358 | UniProt P51784 -0.174 | UniProt Q5T2D3 -0.342 | UniProt Q9P2H5 -0.644 | UniProt Q9UGI0 -0.564 | YOD1 0.0479
active: UniProt Q8TE49 -1.2
